# In PubChem BioAssay (NCATS):
# Results filed as inconclusive are left out. Unmarked numbers belong to inactive results. The source made the active and inactive calls. Calls follow the shape of the dose curve; as a rule, active = well fitted cell-killing curve with a large enough effect; inconclusive = small, poorly fitted or top-dose-only effect, or effect the other way; inactive = flat fitted curve, though single readings scatter.
# Tested on: CAOV3
# Test: Primary qHTS to identify gynecologic anti-cancer compounds using libraries of approved drugs and bioactive compounds (AID 1345084); also: nearly all actives have a fitted effect of over 55% in size
# Settings: Gynecologic cancer cell panel viability, ATPlite luminescence, 48 h; series mostly up to 57.5 µM; activity change, negative = cytotoxicity: at the top concentration
# Source text: National Center for Advancing Translational Sciences [NCATS] Assay Overview: Chemotherapeutic drug responses vary from cancer to cancer and from patient to patient. These variations could be caused by a number of factors including patient genomic background, tumor mutations, tumor heterogeneity, and aspects of drug treatment. Chemotherapeutic drug resistance is also a common issue and can lead to ineffective treatment and patient death. Here we have profiled the cell killing effects of thousands of compounds to characterize the responses in three gynecological cancers, identify cancer-selective compounds, and understand the diversity of responses to these compounds from pan-cancer suppressors to single cell line selective compounds. In this assay, we screened a 7,914 compound drug library that included approved drug and bioactive compounds in six ovarian, three cervical, and […] placental cancer cell lines using the ATPlite assay for cell viability. […] The cervical cancer cell lines included HeLa, Ca Ski, and C-33 A. The placental cancer cell lines included JEG-3. HEK 293T cells were used as the control cell line to determine the selectivity index. ATPlite is a luminescence based assay reliant on the conversion of a luciferase substrate to light in the presence of ATP. As a cytotoxic compound will suppress growth and decrease the number of cells, the concentration of ATP will decrease, and less light signal will be detected in the well.
# Assay Protocol Summary: 1,000 cells in 4 uL of media were dispensed into white, solid bottom 1536-well plates using a Multidrop Combi (Thermo Scientific). The Assay plates were incubated for 16 hours at 37 C with 5% CO2 in assay plates, followed by the addition of 23 nL of DMSO or drug dissolved in DMSO. Each compound was assayed in five concentrations (0.092, 0.46, 2.3, 11.5, and 57.5 uM), using the automated Wako 1536 Pin Tool workstation and incubated at 37 C with 5% CO2 48 hours. 4 uL of ATPlite, the ATP monitoring reagent, was then added to the each well of the assay plates using the Multidrop Combi reagent dispenser followed by incubation for 15 minutes at room temperature. The resulting luminescence was measured using the ViewLux plate reader.
# % is scaled to controls: 0 for no effect and ±100 for the full control effect; potency is read from the fitted curve at half-maximal effect.
Compound,Potency,"activity change, negative = cytotoxicity"
CCCC[N+]1(C)[C@@H]2CC(OC(=O)[C@H](CO)c3ccccc3)C[C@H]1[C@@H]1O[C@@H]12 (stereo not given in full),inactive,
CCC(=O)O[C@H]1CC[C@H]2[C@@H]3CCC4=CC(=O)CC[C@]4(C)[C@H]3CC[C@]12C,,1.76%
NCc1cccnc1,,5.33%
CCN(Cc1ccc(Cl)nc1)/C(=C/[N+](=O)[O-])NC,,-12.9%
CN1CCC(N(Cc2ccccc2)c2ccccc2)CC1,,-7.14%
COc1cc(N)c(Cl)cc1C(=O)NC1CN2CCC1CC2 (stereo not given),,4.05%
Cc1nnc2n1-c1sc(CCC(=O)N3CCOCC3)cc1C(c1ccccc1Cl)=NC2,,9.54%
CN(C)C(=S)SSC(=S)N(C)C,11.2 µM (active),
C1CN2CCC1CC2,,2.65%
COc1ccc(C(=O)N2CCCC2=O)cc1,,3.85%
CN1C2CCC(C)(C)C1CC(OC(=O)C(O)(c1cccs1)c1cccs1)C2 (stereo not given),,-2.14%
Cc1c(Cl)c(=O)oc2cc(OP(=O)(OCCCl)OCCCl)ccc12,,-6.47%
CC(C)=CCN1CC[C@@]2(C)c3cc(O)ccc3C[C@@H]1[C@@H]2C,,-14.5% [at 116 µM]
O=c1n(Cl)c(=O)n(Cl)c(=O)n1Cl,,7.35%
O=C(O)c1nn(Cc2ccc(Cl)cc2Cl)c2ccccc12,,0%
CCCC(C)C1(CC)C(=O)N=C(S)NC1=O (stereo not given),,-13%
COP(=S)(OC)Oc1ccc(Sc2ccc(OP(=S)(OC)OC)cc2)cc1,,1.48%
CC[n+]1c(-c2ccccc2)c2cc(N)ccc2c2ccc(N)cc21,12.6 µM (active),
CNC(C)Cc1ccccc1OC (stereo not given),,-0.831%
O=C(CCCCl)c1ccc(F)cc1,,-1.8%

Compound,Potency,"activity change, negative = cytotoxicity"
COc1cc(C[C@@H](C)N)c(OC)cc1Br,,-12.9% [at 116 µM]
O=C(NC(=O)c1c(F)cccc1F)Nc1cc(Cl)c(OC(F)(F)C(F)C(F)(F)F)cc1Cl (stereo not given),,-17.3%
Oc1ccc([C@H]2CNCc3c2ccc(O)c3O)cc1O,,3.08%
c1ccc2nc(N3CCNCC3)ccc2c1,,8.24%
CC(C)NCC(O)c1ccc(N)c(C#N)c1 (stereo not given),,8.54%
CC1COC2(c3ccccc3Cl)c3cc(Cl)ccc3NC(=O)CN12 (stereo not given),,5.92%
Nc1ccc(N)cc1,,1.72%
CCOC(=O)c1ncn2c1CN(C)C(=O)c1c(I)cccc1-2,,5.27%
CC(C)[N+](C)(CCC(C(N)=O)(c1ccccc1)c1ccccc1)C(C)C,,2.99%
CC1N=C(N)OC1c1ccccc1 (stereo not given),,-6.27% [at 116 µM]
C#C[C@]1(O)C=C[C@H]2[C@@H]3CCC4=CC(=O)CC[C@@H]4[C@H]3CC[C@@]21CC,,9.47%
Nc1ccc(Cl)cc1C(=O)c1ccccc1F,,-3.49%
N#Cc1nn(-c2c(Cl)cc(C(F)(F)F)cc2Cl)c(N)c1S(=O)C(F)(F)F (stereo not given),,-7.98%
NC1(c2ccccc2)CCCCC1,,-21.4% [at 116 µM]
CCC1(CC)C(=O)NC(=O)NC1=O,,4.83%
CCNc1nc(Cl)nc(NCC)n1,,15.8%
NC(=O)OCCCc1ccccc1,,6.47%
COc1cc(CC(C)N)c(OC)cc1Br (stereo not given),,-6.87% [at 116 µM]
COc1cc(CC(C)N)cc2c1OCO2 (stereo not given),,14.5% [at 116 µM]
CCOC(=O)C(c1c(O)c2ccccc2oc1=O)c1c(O)c2ccccc2oc1=O,,5.69%
